Molecules are shown by their SMILES. Results filed as inconclusive are left out. Where a call stands in place of a potency, no number is given. Active and inactive are the calls of the source. The call rests on the fitted dose curve; in most records, active means well fitted inhibition curve with a large enough effect; inconclusive means small, poorly fitted or top-dose-only effect; inactive means flat fitted curve, though single readings scatter.

Chain of Calcium and integrin-binding protein 1 (Homo sapiens) (Q99828 whole entry, looked up): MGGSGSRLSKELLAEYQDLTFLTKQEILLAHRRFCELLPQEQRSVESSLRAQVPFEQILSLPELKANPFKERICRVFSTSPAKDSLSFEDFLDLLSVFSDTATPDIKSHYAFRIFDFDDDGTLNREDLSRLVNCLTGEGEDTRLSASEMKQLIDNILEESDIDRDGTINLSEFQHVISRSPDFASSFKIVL

The assay concerns the target Calcium and integrin-binding protein 1 (Homo sapiens) (UniProt Q99828). Briefly: Primary qHTS for Identification of Calcium Integrin Binding Protein 1 (CIB1) Competitor (AID 1508620).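 Further: GST tagged CIB1 binding a fluorescein labelled alphaIIb integrin peptide tracer; top concentration of the series differs between compounds.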 The note with it: CIB1-GST / FITC-alphaIIb peptide fluorescence polarization; series mostly up to 57.7 µM. A digest of the protocol: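 CIB1-GST (1 uM final) and compound incubated 15 min at room temperature before adding FITC-alphaIIb peptide tracer (100 nM final). Competition for binding read by fluorescence polarization (ex 480, em 540) after another 15 min at room temperature.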
Turning to `C/C=C(\C)C(=O)O[C@H]1[C@@H](O[C@]2(COC(=O)CC(C)C)O[C@H](COC(=O)C(C)C)[C@@H](OC(C)=O)[C@@H]2O)O[C@H](COC(C)=O)[C@@H](O)[C@@H]1O`, the Potency entry is “inactive”. Then `O=C(OCc1cccc(O)c1O[C@@H]1O[C@H](CO)[C@@H](O)[C@H](O)[C@H]1O)C1(O)C(=O)C2C=CC1C1C=CC(=O)C(O)(C(=O)OCc3cccc(O)c3O[C@@H]3O[C@H](CO)[C@@H](O)[C@H](O)[C@H]3O)C21` (some centres not stated), with “inactive”; and `C=CC(C)(CC/C=C(\C)CC/C=C(\C)CC(O)/C=C(\C)C(=O)O)O[C@@H]1O[C@H](CO)[C@@H](O)[C@H](O)[C@H]1O[C@@H]1O[C@H](CO)[C@@H](O)[C@H](O)[C@H]1O` (some centres not stated), with “inactive”; and `C[C@]12CCC(=O)C=C1[C@@H](O)C[C@@H]1[C@@H]2[C@@H](O)C[C@@]2(C)[C@H]1CC[C@]2(O)C(=O)CO`, with “inactive”. As for `CCCCN(CCCC)C(=O)CN1C[C@H](c2ccc3c(c2)OCO3)[C@@H](C(=O)O)[C@@H]1c1ccc(OC)cc1`, the Potency entry is “inactive”. `CC1=C(C)C(=O)OC(C(C)C2C(O)CC3C4C5OC5C5(O)CC(OC6OC(CO)C(O)C(O)C6O)CC(O)C5(C)C4CCC32C)C1` (configuration not stated): the Potency entry was “inactive”. Then `CC1(C)CC[C@]2(C(=O)O[C@@H]3O[C@H](CO)[C@@H](O)[C@H](O)[C@H]3O)CC[C@]3(C)C(=CCC4[C@@]5(C)C[C@@H](O)[C@H](O)[C@@](C)(CO)C5CC[C@]43C)C2C1` (some centres not stated), with “inactive”.

Source of the values: PubChem BioAssay (NCATS).
